In all, about 69,000 compounds went through this assay and about 8,600 (12%) showed an effect of 50% or more. This excerpt belongs to a sample that is enriched for strong results.
Tested on: Plasmodium berghei
Assay: Screen against P. berghei liver stage (PbLuc), transformed with Luciferase, at 10uM
Assay type: functional, HepG2
Settings: tested at 10 uM

SMILES | INHIBITION [%]
Cc1nc2cc(-c3nccn3C)nn2c(N2CCCC(O)C2)c1C (centres undefined) | 6.335
O=S(=O)(Cc1ccc(F)cc1)NCCc1nnc2n1CCC2 | 30.5
O=C(C1CCOC1)N1CCN(CC2CC2)c2ccccc21 (centres undefined) | 42.8
Cc1nccn1-c1ccc(NC(=O)C2CCCN2CC2CC2)cc1 (centres undefined) | 55.4
COc1ccc(CN2CCCn3nnc(COCC4CC4)c3C2)cc1 | 16.8
COc1cccc(CN(C)CCCn2cnc3c(N)ncnc32)c1 | 9.84
Cc1nnc(Nc2cccc(C3CCN(Cc4ncc[nH]4)CC3)n2)s1 | -12.9
CCc1ncc(C(=O)NCCNC(=O)Cc2ccc(F)cc2)s1 | -49.7
COc1cc(N2CC[C@@H](OC)[C@@H]2Cc2cnn(C)c2)ncn1 | 23.5
C[C@]1(O)CN(CCC(N)=O)CC[C@@H]1Oc1cccc(F)c1 | 53
Cc1ccccc1C(=O)N1CCOCC1CN(C)C (centres undefined) | 1.06
Cc1nc(C(=O)N(C)CC(F)(F)C(F)(F)F)c2ccccn12 | 3.03
CC(C)c1noc(CN(CCC2CCCCC2)CC(N)=O)n1 | 34
CCOC(=O)CNC(=O)NCc1cc(C)n(-c2ccccc2OC)c1C | 63.1
COc1ccccc1CN1CCC(Cc2cnc(CN(C)C)cn2)CC1 | 8.12
CCc1cnc(N)nc1NCCCn1cc(Cl)cn1 | 64.1
COc1cc(F)ccc1C(C(=O)O)N(C)Cc1ccon1 (centres undefined) | -66.4
O=S(=O)(C1CC1)N1CCC2(CN(c3ccccn3)C2)C1 | 24.9
CN1C(=O)[C@@H]2CC[C@H]1CN(C(=O)Nc1ccccc1C(F)(F)F)C2 | -53.7
O=C(c1cnoc1)N1CCC[C@]2(C[C@@H](OCc3ccccn3)CO2)C1 | 8.47
CC(C)c1noc(CS(=O)(=O)Cc2nc(C(C)C)no2)n1 | 34.2
Cc1oc(-c2cccs2)nc1C(=O)N(C)C1(C#N)CCC1 | -11.6
CCOCC1CN(C2CCCC2)Cc2cnn(CC3CCOCC3)c21 (centres undefined) | 58.8

SMILES | INHIBITION [%]
CC(C)(C)c1cn(C2CCN(C(=O)c3cnccn3)CC2)nn1 | 61.1
O=C1[C@@H]2CN(c3ncnc4[nH]ccc34)C[C@]2(C(=O)O)CN1CC1CC1 | 36.6
CC(C)CN1CCC(N2CCC(C(=O)N(C)C)CC2)CC1 | 18.6
Cc1nc(NS(=O)(=O)c2ccc(C)c(Br)c2)no1 | 68.3
Cc1cc(C)c(CNC(=O)N2CCCC2c2ccc(F)cc2)c(=O)[nH]1 (centres undefined) | 34.7
CN(CCC(=O)N1CCc2sccc2C1)Cc1ccc2c(c1)OCCO2 | -7.35
CC(C)N(C)S(=O)(=O)c1ccc2c(c1)CCN(C(=O)c1cscn1)C2 | 65.2
CN(C)c1ccccc1C(=O)N1CCCC(c2cccc(C(=O)O)c2)C1 (centres undefined) | 33.4
CCOc1ccccc1-c1cc(N)[nH]n1 | 16.2
CCOc1c(CNC2CSCCSC2)cccc1OC | 24.9
Cc1nc(-c2ccc(S(=O)(=O)N3CCC4(CC3)OCCO4)cc2)co1 | 48.4
Cc1cc(N(C)Cc2ncc(-c3ccccc3C(=O)O)s2)ncn1 | 5.6045
CC(C)NC(=O)NCc1ccc(C(=O)NC(C)Cn2cccn2)cc1 (centres undefined) | 3.73
CCCNC(=O)c1cc(-c2cnc(N3CCCC3)nc2)cn1C | 64.9
O=C(NC1CCN(c2ncccn2)CC1)c1sccc1C1CC1 | 39.7
CCc1noc(C)c1C(=O)N1CCC(c2[nH]ncc2S(C)(=O)=O)C1 (centres undefined) | 35.2
Cc1nc(CN2C(=O)C[C@H]3[C@H]2CCN3C2CCOCC2)cs1 | 20.1
O=C(Cc1ccc(Cl)cc1)N[C@@H]1CCC[C@@H](O)[C@@H]1O | 14.21
Cc1noc(C)c1CN(C)Cc1nc(N)c2ccccc2n1 | 20.9
CC(=O)Nc1nc(C(=O)NCc2ccc(N3CCOCC3)nc2)cs1 | 19.4
O=C(CCc1ccc(F)cc1)NCc1ccnc(NC2CC2)c1 | 53.3
CC(C)CN1CCC(NC(=O)c2ccc(F)cc2I)CC1 | 50.1
CC(=O)N1CC2(CCNCC2)c2cc(Cl)ccc21 | 14.9

SMILES | INHIBITION [%]
Cc1cc(C)c(CNC(=O)c2ccc3c(c2)CCC3)c(=O)[nH]1 | 50.3
COc1ccccc1CN(CC1CCCO1)C(=O)c1csnn1 (centres undefined) | 18.4
Cc1cc(C(F)(F)F)nn1C(C)C(=O)NN1CCOCC1 (centres undefined) | -4.12
CNC(=O)[C@@H]1CCO[C@@H]2CCN(CCc3ccccc3)C[C@H]21 | 8.52
CCOC(=O)c1c(NC(=O)CN2CCN(C(C)=O)CC2)sc(C)c1C | -13.5
Cc1ccc([C@H]2CN(CCO)C[C@@H]2NC(=O)CN2CCCCC2=O)o1 | 4.93
COc1ccc(-n2ccc(C(=O)NCCN3CCC(C)CC3)n2)cc1 | 38.8
Cc1noc(C)c1CN(C)Cc1csc(-c2ncccn2)n1 | 62.8
O=C(NCc1cnc2n1CCN(Cc1nccs1)CC2)C1CCC1 | 30.3
Cn1c(N2CC[C@H](O)C2)nc2cc(C(N)=O)ccc21 | 14.3
CCn1ccc(-c2nnc(SCC(=O)Nc3ccc(C)cc3)n2CC)n1 | 7.38
COCC1CN(Cc2ccncc2)Cc2nn(CC3CC3)cc21 (centres undefined) | 29.9
CC(C)c1nc(CN(C)C(=O)c2ccc3c(c2)OCC(=O)N3)cs1 | -19.9
OC1CCN(c2cncc(CCC3CCCN3)n2)CC1 (centres undefined) | 9.575
CCc1cnc2c(c1Nc1ccc3c(c1)OCO3)c(=O)n(C)c(=O)n2C | 4.35
CCOC(=O)CN(C)Cc1cnc(C)s1 | 8.38
COCc1cncc2c1CCN(C(=O)c1cscn1)C2 | 21.3
CN(C)c1cccc(C(=O)N2CCC(c3n[nH]c(C4CC4)n3)CC2)c1 | 13.3
O=C(CSC1=NS(=O)(=O)c2cc(F)ccc2N1)c1ccccc1 | 10.2
CC(C)C(NC(=O)NCC1CC1)c1nnc2n1CCC2 (centres undefined) | 43.4
CS(=O)(=O)N1CCC(NC(=O)COc2ccccc2Cl)CC1 | -19.9
COc1cccc(CNC(=O)CC2CSc3nc(C)c(C)c(=O)n32)c1 (centres undefined) | 27
CCOc1c(F)cccc1C(=O)N(CC)C(C)c1cccnc1 (centres undefined) | 43.1

SMILES | INHIBITION [%]
CCCN(Cc1ccccc1)Cn1nc(C)c2c(C)onc2c1=O | 49.9
CC(NC(=O)NCCCn1cncn1)c1ccc(F)cc1 (centres undefined) | -1.7
Cc1ccc(NC2(C(=O)N3CCn4cncc4C3)CCCCC2)cc1C | 42.1
CS(=O)(=O)N1CCCC(Cc2ccnc3ccncc23)CC1 (centres undefined) | 19.6
COCCOCC(=O)Nc1ccc(C)cc1Br | -5.51
CC(O)c1cccc(N2CCC3(CCC(=O)N(C4CCCC4)C3)CC2)n1 (centres undefined) | -9.31
c1cc(CNCC2CNc3ccnn3C2)cc(Cn2cccn2)c1 (centres undefined) | 50.5
Cc1ccc(N2CCCc3sc(C(=O)NCc4cccnc4)nc32)nn1 | 63.5
Cc1ccc(CC(=O)N2CCN(CC(O)c3ccccc3)CC2)cn1 (centres undefined) | 42.7
CC(=O)Nc1ccc(-c2cn(CCn3c(C)cc(C)nc3=O)nn2)cc1 | -31.1
COCC(=O)N1CCC2(CC1)COCCN2CCN(C)C | 0.547
CN(CC1(CO)CCCC1)c1nc2c(c(=O)[nH]1)Cc1ccccc1OC2 | 71.2
CC(C)(C)C(=O)N1C[C@H](c2ccsc2)[C@H]2CN(Cc3cccs3)CC[C@H]21 | 54.6
O=C(NCc1cc2ccccc2s1)c1cc(CN2CCCC(O)C2)on1 (centres undefined) | 50.8
CCOCc1nn(CC2CC2)c2c1CN(Cc1ccco1)CC2 | 12.4
O=C(C1CN(c2ncc(F)cn2)CC12CCOCC2)N1CC=CC1 (centres undefined) | 37.8
Cc1cc(SC(C)(C)C)ccc1NC(=O)CNC(N)=O | 22.2
O=C(Cc1ccon1)NC1CCCN(c2ccccc2F)C1=O (centres undefined) | 9.72
Cc1cn2c(n1)CCC(NC(=O)c1cncnc1C)C2 (centres undefined) | -0.219
COC(=O)NCC(=O)NCc1nn(-c2ccccc2)c2c1CCC2 | 24.75
COc1cc(N2CC[C@H](O)[C@@H]2Cc2cccnc2)ncn1 | 6.6
c1ccc(OCC2CC2)c(CNC2CCc3ncnn3C2)c1 (centres undefined) | 8.383
Nc1cc(-c2nccnc2N2CCCC2)c2cc[nH]c2n1 | 58.3

SMILES | INHIBITION [%]
O=C(c1nccc2ccccc12)N1CCCCC1Cn1cccn1 (centres undefined) | 3.73
CC(C)c1nc(CNc2ccc(N3CCC(CO)CC3)cn2)cs1 | 13
Cc1ccnc(C(NC(=O)c2oc(C)nc2C)C2CC2)n1 (centres undefined) | 38.5
Cc1cc(CNCC2CNc3ccnn3C2)no1 (centres undefined) | 31
CC(C)CN1C[C@H]2N(c3ncccn3)CCC[C@@]2(C(=O)NCC2CC2)C1 | 56.6
COc1ccccc1C(C)N1CCN(S(=O)(=O)N(C)C)CC1 (centres undefined) | 14.7
CCn1cnnc1C1CCN(C(=O)c2ccc(Cl)cc2OC)CC1 | 25.1
Cn1cc(C(=O)Nc2cc(F)ccc2OCC2CCCO2)ccc1=O (centres undefined) | 13.6
CC(C)=CCCC1(C)CCC(=O)N(CCc2csc(N)n2)C1 (centres undefined) | 39.3
Cn1cnc2c1CCN(c1ccnc(-c3ccccc3)n1)C2 | 61.2
O=C(CN(Cc1ccccc1)CC1CCOCC1)Nc1nccs1 | -1.53
CC(C)c1nc(CN(C)S(=O)(=O)c2cccs2)cs1 | 55.4
CCN(CC)C(=O)c1ccn(COc2ccc(F)cc2)n1 | 1.04
N#Cc1cccc(N2CCC(CO)(CCOc3ccccc3)CC2)n1 | 17.4
O=C([C@H]1C[C@H]2OCC[C@H]2N(CCc2ccccc2)C1)N1CCCO1 | 43.9
CC(=O)c1c(O)n(C)c2ccc(F)cc12 | 5.75
CC(C)=CCN1CCN(C(=O)c2cc(C)n[nH]2)[C@H]2CS(=O)(=O)C[C@H]21 | -6.67
CNCc1ccc([C@@H]2CN(C)C[C@H]2C(N)=O)cc1 | 49.5
CCOCCCn1c(NC(=O)c2cnn(C)c2)nc2ccccc21 | -4.73
CCc1nc(C)c(CN2CCOC(CCCC(C)C)C2)[nH]1 (centres undefined) | 68.9
Cc1nn(C)c(C)c1C1CCCN1C(=O)CCCc1ccccn1 (centres undefined) | 23.4
CCCC(=O)N1CCN(CC(O)COCC)CC1 (centres undefined) | -2.53
